# Test results: the supplement of paper PMC7695840
# Assays:
# [1] = system: Staphylococcus aureus MW2 delta-mecA (mecA-); test: normalized GFP fluorescence (growth of mecA- strain) (fraction of control range); higher = more growth of mecA- strain; settings: compound concentration: 150 uM; cefoxitin: subinhibitory; fluorescent label: GFP
# Outline: (§1)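 Two pre-induced S. aureus MW2 strains, one with the gene labeled by DsRed and one lacking it labeled by GFP, were mixed 1:1 in LB with a subinhibitory antibiotic dose set daily. The mix went at 5 µL/well onto 150 μM compound (1.5% DMSO) in 1536-well plates, single replicate, and grew unshaken 20 h at 37 °C, 90% humidity. DsRed (540/590) and GFP (485/520) values were scaled per plate between single-strain control medians, and plates with high untreated ratios or rows with DsRed/GFP >10 were left out.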
# [2] = system: Staphylococcus aureus MW2 (mecA+); test: normalized DsRed fluorescence (growth of mecA+ strain) (fraction of control range); higher = more growth of mecA+ strain; settings: compound concentration: 150 uM; cefoxitin: subinhibitory; fluorescent label: DsRed
# Outline: as §1
SMILES,normalized GFP fluorescence [1],normalized DsRed fluorescence [2]
Nc1nc(O)c2ncn(CCC(CO)CO)c2n1,0.331,0.941
CC(C)(O/N=C(\C(=O)N[C@@H]1C(=O)N2C(C(=O)[O-])=C(C[n+]3ccccc3)CS[C@H]12)c1csc(N)n1)C(=O)O,0.00772,1.28
C=C(c1ccc(C(=O)O)cc1)c1cc2c(cc1C)C(C)(C)CCC2(C)C [Bexarotene],0.666,0.742
C[N+](C)(C)C[C@H](O)CC(=O)[O-],0.791,0.508
CC[C@@]1(O)C(=O)OCc2c1cc1n(c2=O)Cc2cc3c(CN(C)C)c(O)ccc3nc2-1,0.791,0.763
CC1(C)O[C@@H]2C[C@H]3[C@@H]4CCC5=CC(=O)C=C[C@]5(C)[C@H]4[C@@H](O)C[C@]3(C)[C@]2(C(=O)CO)O1,0.387,1.36
COCCc1ccc(OCC(O)CNC(C)C)cc1 (stereo not drawn),0.861,0.587
CS(=O)(=O)OCCCCOS(C)(=O)=O,0.346,0.573
Nc1nc(N)c2nc(-c3ccccc3)c(N)nc2n1,0.0839,1.75
C[C@]12CC[C@@H]3c4ccc(O)cc4CC[C@H]3[C@@H]1C[C@@H](O)[C@@H]2O,0.63,0.459
CS(=O)(=O)CCNCc1ccc(-c2ccc3ncnc(Nc4ccc(OCc5cccc(F)c5)c(Cl)c4)c3c2)o1 [Lapatinib Ditosylate (Tykerb)],-0.0239,1.52
CNCc1ccc(-c2[nH]c3cc(F)cc4c3c2CCNC4=O)cc1,0.424,0.641
CC(N/C(=N\C#N)Nc1ccncc1)C(C)(C)C (stereo not drawn),0.124,1.44
CC(C)C[C@H](NC(=O)[C@H](CCc1ccccc1)NC(=O)CN1CCOCC1)C(=O)N[C@@H](Cc1ccccc1)C(=O)N[C@@H](CC(C)C)C(=O)[C@@]1(C)CO1 [Carfilzomib (PR-171)],0.271,1.11
